Screens as filed in PubChem.
POLH inh – inhibitors of human DNA polymerase eta; Potency, µM (highest dose often 114 µM), without a hit: at the top dose activity change, negative = inhibition, most hits filed as inhibitors; recombinant Pol eta, fluorescent DNA replication assay; Q9Y253; hit rate 1.2% among 390,000; note: % is set by controls: 0 for no effect and ±100 for the full control effect
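Pol eta (10 nM) was preincubated with compounds for 15 min at room temperature, after which fluorescent replication substrate (50 nM final) was added to start the reaction. Fluorescence was read kinetically at 0 and 10 min.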
APE1 inh – inhibitors of human APE1 endonuclease; hit rate 0.35% among 350,000; Potency, µM (series often up to 65.8 µM), without a hit: top-dose activity change, negative = inhibition, actives largely listed as inhibitors; P27695; recombinant APE1, TAMRA/BHQ-2 abasic DNA cleavage fluorescence;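 note: plate controls were vehicle for no effect and reference inhibitor for full effect; nearly all actives have a fitted effect of over 55% in size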
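Compound pre-exposure to 0.75 nM APE1, 15 min at ambient temperature. Reaction initiated with 50 nM TAMRA/BHQ-2 THF substrate, read immediately in kinetic mode, 525 nm excitation, 598 nm emission.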
L3MBTL1 inh – blocks human L3MBTL1; Potency, µM (highest dose often 57.1 µM), inactives show top-dose activity, negative = inhibition, actives largely listed as inhibitors; AlphaScreen L3MBTL1–H3K9me1 peptide binding; AID 485360; Q9Y468; hit rate 0.66% among 230,000; note: % is set by controls: 0 for no effect and ±100 for the full control effect; nearly all actives have a fitted effect of over 60% in size
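Read-out is AlphaScreen signal from streptavidin donor and nickel chelate acceptor beads (10 ug/mL final each) bridging L3MBTL1 (50 nM) and biotinylated K9-monomethylated H3(1-15) peptide (75 nM), after 30 min compound exposure at room temperature.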
Pol iota inh – blocks human DNA polymerase iota activity | Potency, µM (titrated, usually from 115 µM), for the others: top-dose activity, negative = inhibition, usual class: inhibitors | Pol iota fluorescent replication assay, 10 min | hit rate 1% among 390,000 | Q9UNA4 | AID 588590
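Fluorescent replication assay read twice, at 0 min and 10 min after adding 50 nM (final) substrate. Enzyme (10 nM) and compounds were first incubated 15 min at room temperature; enzyme-free buffer wells were negative controls.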
POLK inh – DNA polymerase kappa (human) inhibition; purified Pol kappa, fluorescent DNA synthesis assay, 10 min; Q9UBT6; hit rate 0.53% among 400,000; Potency, µM (series often up to 107 µM), for inactives: top-dose activity, negative = inhibition, most hits filed as inhibitors; AID 588579; note: % is set by controls: 0 for no effect and ±100 for the full control effect
Target sequence (Q9UBT6 whole entry, looked up): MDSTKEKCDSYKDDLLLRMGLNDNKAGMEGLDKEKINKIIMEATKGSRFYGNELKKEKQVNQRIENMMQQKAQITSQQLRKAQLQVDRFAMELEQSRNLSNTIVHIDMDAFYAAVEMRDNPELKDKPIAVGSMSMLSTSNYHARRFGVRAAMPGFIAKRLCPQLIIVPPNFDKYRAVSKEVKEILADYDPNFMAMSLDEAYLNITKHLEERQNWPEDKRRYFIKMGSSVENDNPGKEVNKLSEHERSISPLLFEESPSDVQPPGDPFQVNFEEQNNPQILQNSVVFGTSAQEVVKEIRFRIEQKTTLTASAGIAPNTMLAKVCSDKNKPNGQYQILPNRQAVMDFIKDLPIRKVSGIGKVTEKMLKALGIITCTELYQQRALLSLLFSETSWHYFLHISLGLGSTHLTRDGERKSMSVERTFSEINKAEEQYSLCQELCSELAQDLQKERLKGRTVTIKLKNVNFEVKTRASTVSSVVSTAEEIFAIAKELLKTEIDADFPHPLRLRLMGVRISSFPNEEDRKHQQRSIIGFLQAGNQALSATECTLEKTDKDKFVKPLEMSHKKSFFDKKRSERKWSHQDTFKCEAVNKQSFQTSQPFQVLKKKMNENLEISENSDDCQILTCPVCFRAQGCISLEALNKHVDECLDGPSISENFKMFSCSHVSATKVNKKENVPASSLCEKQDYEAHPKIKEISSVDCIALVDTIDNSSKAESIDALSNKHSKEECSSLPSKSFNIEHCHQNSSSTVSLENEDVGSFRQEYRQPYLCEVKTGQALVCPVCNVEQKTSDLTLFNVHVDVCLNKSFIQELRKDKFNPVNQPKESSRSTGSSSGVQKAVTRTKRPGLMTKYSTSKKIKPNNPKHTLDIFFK
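Enzyme at 10 nM met test compounds for 15 min at room temperature. Substrate addition (50 nM final) began the reaction, which was monitored by fluorescence at 0 and 10 min.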
POLB inh – inhibitors of human DNA polymerase beta | Pol beta primer extension/strand displacement, fluorescence kinetic | P06746 | Potency, µM (titrated, usually from 114 µM), without a hit: at the highest dose activity change, negative = inhibition, hits mostly inhibitors | hit rate 1.3% among 340,000; note: % is set by controls: 0 for no effect and ±100 for the full control effect
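Homogeneous kinetic assay of primer extension and strand displacement by 10 nM Pol beta, preincubated 15 min at room temperature with compound before 50 nM substrate (final) was added. Read at 0 and 10 min; four-parameter Hill fit.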
Numbers without * were called inactive; ? = inconclusive; nt = no result shown; ! = not active in a repeat; [ ] = remark or other dose. Rows were chosen to be rich in hits. Some 2.5% of all compounds tested hit in one or more screens of this group. Calls come from the whole dose curve; as a rule, active = well fitted curve in the direction sought with a large enough effect; inconclusive = small, poorly fitted or top-dose-only effect, or another doubt; inactive = no such curve, though single readings can be large; an effect the other way counts as inactive or inconclusive. Potency is the fitted concentration of half-maximal effect.

SMILES	POLH inh	APE1 inh	L3MBTL1 inh	Pol iota inh	POLK inh	POLB inh
Cc1nc(N=Nc2cc([N+](=O)[O-])ccc2Cl)c(COP(=O)(O)O)c(C=O)c1O	nt	35µM*	nt	nt	27µM*	nt
Cc1cc(=O)c(C(=O)N[C@@H](C(=O)N[C@@H]2C(=O)N3C(C(=O)O)=C(CSc4nnnn4C)CS[C@H]23)c2ccc(O)cc2)c[nH]1	nt	nt	nt	nt	0%[19.4 µM]	nt
Cc1ccc(/C=C/C(=O)O)cc1S(=O)(=O)Nc1ccc(C(=O)O)cc1	?	-2%	nt	-3%	-5%	5%
CCOc1cc(/C=C2\C(=N)N3N=C(S(=O)(=O)CC)SC3=NC2=O)ccc1OC(=O)c1ccco1	?	-27%	nt	-4%	-4%	-47%
CCn1c(=O)c2sccc2n2c(CCC(=O)N3CCN(c4ccccc4OC)CC3)nnc12	-7%	nt	nt	7%	-17%	10%
CCc1ccc(NC(=O)CSc2nc(-c3ccc(C)cc3)nc3c2Cc2c(CO)cnc(C)c2O3)cc1	?	-13%	-9%	?	-5%	50µM*
O=C(CCCCCNC(=O)c1ccccc1Br)N=Nc1c(O)[nH]c2ccccc12	-7%	25µM*	-28%	79µM*	-17%	2%
CCN(CC)CCCN1C=C2C(=O)C(C)(OC(=O)CCC(=O)OC)C(=O)C(Br)=C2C=C1c1ccc(OC)cc1 (configuration not stated)	40µM*	-1%[12.4 µM]	nt	?	?	nt
Cc1ccc2nc3c(cc2c1)CN(Cc1ccco1)C(=NCC1CCCO1)S3 (configuration not stated)	-6%	-5%	5%	8%	1%	-3%
O=c1[nH][nH]c2c(N=Cc3ccccc3O)ccc(F)c12	3.2µM*	8.9µM*	3.5µM*	0.89µM*	4µM*	7.1µM*
Cc1cc(O)c(C(C)C)cc1N=Cc1ccc([N+](=O)[O-])cc1	-20%	nt	nt	10µM*	-4%	nt
COCC(=O)Nc1ccc([N+](=O)[O-])cc1OC	-22%	1%	2%	27%	2%	0%
Cc1cc(-c2csc(NC(=O)c3cc4ccccc4o3)n2)c(C)n1C	-1%	-5%	?	-7%	-32%	0%
CC(C)(C)NC(=O)CSc1nnc(-c2ccccc2)c(-c2ccccc2)n1	-11%	17%	nt	0%	-2%	1%
CCCCN(C(=O)c1cc(-c2ccco2)nc2ccccc12)c1c(N)n(CCCC)c(=O)[nH]c1=O	50µM*	-28%	?	18µM*	79µM*	nt
Cc1ccc(C)c2c1CCCC2=O	-6%	nt	nt	nt	nt	nt
COc1ccc(-c2cc3nc(C)c(CCC(=O)NCc4ccccc4Cl)c(C)n3n2)c(OC)c1	-20%	nt	nt	-3%	-20%	?
COCCN1C(=O)Cc2c1nc(N)c1c(N)nc(N3CCN(c4ccc(F)cc4)CC3)c(C#N)c21	-20%	-4%	-23%	?	-9%	30%
c1ccc(-c2nnc3sc(Cc4cccs4)nn23)cc1	3%	10%	-11%	?	-15%	45µM*
CCOC(=O)C(Cc1c[nH]c2ccccc12)NC(=O)COc1ccc(Cl)cc1 (configuration not stated)	-21%	nt	nt	79µM*	-19%[60.1 µM]	-16%
CC(C)(C)OC(=O)N[C@H]1C=C[C@@H](OC(=O)CC(=O)OCC(F)(F)F)C1	-20%	8%	10%	23%	2%	nt
COc1ccc2c(C)c(CCC(=O)NCc3ccc(C)cc3)c(=O)oc2c1	-8%	nt	nt	12%	13%	14%
C[n+]1c2cc(N)ccc2cc2ccc(N)cc21 (tested in a mixture with another compound)	nt	25µM*	nt	nt	nt	nt
COc1cccc(-c2cc(=O)[nH][nH]2)c1	-6%	20%	nt	?	-2%	2%
CCOC(=O)c1ccc(CC(=O)c2ccc(O)cc2O)o1	-7%	-2%	nt	0%	-16%	29%
SMILES	POLH inh	APE1 inh	L3MBTL1 inh	Pol iota inh	POLK inh	POLB inh
CNC(=S)N/N=C1\C(=O)c2cccc3cccc1c23	2%	18%	-21%	17%	-25%	14%
CCOc1ccc(NC(=O)Cc2ccccc2)c([N+](=O)[O-])c1	-14%	2%	5µM*	-4%	-11%	0%
Cc1c([N+](=O)[O-])cc(S(=O)(=O)Nc2ccc(-c3ccc(N4CCCC4)nn3)cc2)cc1[N+](=O)[O-]	18µM*	15%	-3%	?	-32%	nt
Cc1cccc(NC(=O)C(=O)NNC(=O)c2ccc(C(C)(C)C)cc2)c1	-24%	39%	nt	53%	-10%	-27%
CC1CCN(C(=O)Nc2ccc3nc(-c4ccco4)c(-c4ccco4)nc3c2)CC1	nt	nt	nt	14µM*	8.9µM*	nt
CCOC(=O)Cc1csc(NC(=O)c2sc3nc4c(C)cc(C)cc4cc3c2N)n1	?	-10%	-2%	50µM*	-20%	32µM*
O=C(Nc1nccs1)c1cc(-c2ccccn2)nc2c(Cl)cccc12	?	44%	nt	25µM*	-34%	?
CC(=O)N1CCc2c(sc3c2c(=O)n(-c2ccccc2C)c(=O)n3CC(=O)Nc2ccccc2)C1	-2%	nt	nt	7%	-15%	-14%
O=C1[C@H](Cc2ccccc2)NC/C=C\C[C@@H](c2ccco2)N1Cc1ccccc1	nt	nt	nt	27%	-4%	nt
O=C(CN1C(=O)/C(=C2/SC(=S)N(CCS(=O)(=O)O)C2=O)c2ccccc21)Nc1cccc(Br)c1	?	?	-10%	?	?	nt
O=C1Cc2cc(S(=O)(=O)N3CCNCC3)ccc2N1	?	40%	3%	32µM*	-1%	nt
O=c1c(O)c(-c2ccccc2)oc2cc(O)cc(O)c12	-18%	7%	-5%	46%	14%	nt
CC[C@@H](C(=O)[C@@H](C)[C@@H](O)[C@H](C)CCc1ccc(C)c(O)c1C(=O)O)[C@H]1O[C@](CC)([C@H]2CC[C@](O)(CC)[C@H](C)O2)C[C@@H]1C	-27%	24%	nt	?	-17%	22µM*
O=C(O)c1ccc(O)c2ncccc12	nt	-6%	16µM*	nt	nt	nt
COC(=O)CN(c1ccc2c(c1)OCO2)S(C)(=O)=O	-5%	0%	1%	2%	-5%	6%
Cc1ccc(CSCC(=O)N/N=C/c2ccc(OCC(=O)Nc3ccc(C)cc3)cc2)cc1	?	?	nt	?	-27%	10µM*
CN(C)c1ccc(CNC(=O)CN2C(=O)C3CCCCN3c3ccc(C(=O)N4CCCC4)cc32)cc1 (configuration not stated)	-6%	nt	nt	17%	-7%[60.1 µM]	4%
Cc1ncc(CO)c2c1Oc1nc(-c3ccccc3)nc(SCC(=O)Nc3cccc(C(F)(F)F)c3)c1C2	?	nt	nt	-15%	-4%	35µM*
Cc1oc2c(c1C(=O)c1ccc(Cl)cc1)C(=O)C(=O)c1ccccc1-2	-14%	9%	-4%	52%	-8%	32%
COc1ccc(-c2cc(=O)c3cc(OC)ccc3[nH]2)cc1	1%	13%	7%	35µM*	4%	14%
